Results on 40 molecules are retold here after PubChem BioAssay (NCI).

Structures are written as SMILES. About 79,000 compounds went through this panel and 15% of them were active in at least one assay; those are over-represented in the sample as a whole. Activity calls are given as the source filed them. No stated cut-off is given here; in the data, active means growth inhibition above about 70%; inactive means the rest.

The nature of the assay: NCI Yeast Anticancer Drug Screen. Data for the mec2-1 strain (AID 157). Conditions: S. cerevisiae mec2-1 strain, at 50.0 µM, stronger effect = higher value. The method, then: Growth inhibition of yeast strains with defined genetic alterations is measured as a screen for potential anti-cancer activity. Selected strains with alterations in DNA damage repair or cell cycle control were exposed to compounds and growth inhibition was measured relative to vehicle treated controls. The strain used in this assay is mec2-1
With `CN=C1CC2CCCC1C2` (stereo not given), the growth inhibition was 0.85% (inactive).
With `Cn1c(=S)[nH]c2cc(Cl)c(Cl)cc21`, the growth inhibition is -3.05% (inactive).
To `O=C(O)COc1ccccc1P(=O)(c1ccccc1)c1ccccc1` belongs 17.4% (inactive).
To `CC(=O)Oc1cccc2c1C(=O)C1CC(O)C3(C=O)OC(C)(C)OC2(C)C13` (stereo not given) belongs -2.6% (inactive); to `CCC(=O)N(C)c1ccccc1`, 6.3% (inactive); to `O=C(CN1CCCCC1)NC(=O)N/N=C\c1ccco1`, 3% (inactive).
The figure for `O=C(O)C1C2C3CCC(C3)C12` (stereo not given) is 16.4% (inactive); for `COC(=O)c1s/c(=N\C(=S)N(C)C)n(-c2ccccc2)c1C(=O)OC` it is 20.2% (inactive); for `NC(=O)c1ccccc1OCC(=O)O` it is -1.2% (inactive).
As to `Cc1ccccc1C(C#N)/C(=N/NC(N)=S)C(=O)Nc1c(C)cccc1C` (stereo not given), the growth inhibition is -27.7% (inactive).
The figure for `CC[N+](CC)(CC)CCCC[P+](CC)(CC)CC` is -9.15% (inactive); for `OC(c1ccccc1)(C1CCNCC1)C1CC1` (stereo not given) it is -10.4% (inactive); for `O=C(/C=C/c1ccc(O)cc1)c1ccc(Cl)cc1` it is -22.9% (inactive).
The figure for `CCCCCCCCCCCCCCCC[N+](C)(C)CCN=[N+]=[N-]` is 99.7% (active).
The figure for `O=C(O)CCc1ccc2c(c1)OCO2` is -24.1% (inactive); for `COC(=O)c1cc([N+](=O)[O-])cc2ccccc12` it is -24.6% (inactive).
With `C1=CC(=C(c2ccccc2)c2ccccc2)C=C1`, the growth inhibition is -16.9% (inactive).
To `COc1ccccc1NC(=O)c1nc2ccc([N+](=O)[O-])cc2nc1C` belongs 19.1% (inactive); to `Cc1ccc(N=C2SC(=NN(C)C)SC2=Nc2ccc(C)cc2)cc1`, -14.1% (inactive).
To `CC(=O)CC(=O)NCCCN1CCCCC1` belongs -52.1% (inactive); to `O=[N+]([O-])c1ccc(P(=O)(Nc2ccc(Cl)cc2)Nc2ccc(Cl)cc2)cc1`, 96.8% (active); to `COc1ccc(/C=c2/s/c(=C(\C#N)c3nc4ccccc4[nH]3)n(-c3ccccc3)c2=O)cc1`, -15.2% (inactive).
To `C(=C/c1ccc(-c2ccccc2)cc1)/c1ccc(-c2ccccc2)cc1` belongs -13.4% (inactive); to `CC(=O)/C=C1\N(C)c2ccccc2C1(C)C`, -12.3% (inactive); to `COC1=CC(=O)O/C1=C(\OC)C1OC1c1ccccc1` (stereo not given), -7.25% (inactive).
Regarding `Clc1ccc(/C=N/N2CCN(/N=C/c3ccc(Cl)cc3)CC2)cc1`, the growth inhibition is -10.3% (inactive).
For the molecule `COc1ccc(C2CC(=O)Oc3ccccc3O2)cc1` (stereo not given), the growth inhibition was 16.4% (inactive).
To `O=C1CCCCCCCC(=O)Nc2ccc3nc4ccccc4c(c3c2)SCCCCCCCCCCCCSc2c3ccccc3nc3ccc(cc23)N1` belongs -6.5% (inactive).
To `CC(c1ccc([N+](=O)[O-])cc1)n1cnc2c(N(CCO)CCO)ncnc21` (stereo not given) belongs -1.15% (inactive).
To `CCCCCCCCCCCCCCCCCCCOc1ccc(OCCCCCCCCCC)cc1` belongs -2.05% (inactive); to `COc1cc2[nH]c(-c3ccccc3)cc(=O)c2c(OC)c1OC`, -3.65% (inactive); to `Nc1ccc(C(=O)NN2C(=O)C(Cl)C2c2cccc(O)c2)cc1` (stereo not given), -41.7% (inactive).
Regarding `CCCCCCCCCCCCCCCCSC(=N)N`, the growth inhibition was 21.2% (inactive).
To `NCCCCC(N)C(=O)O.[Cu+2]` (stereo not given) belongs 3.95% (inactive); to `CC(=O)/C(=C\c1ccc(/C=C(\C(C)=O)C(=O)CCN(C)C)cc1)C(=O)CCN(C)C`, 58.5% (inactive); to `N#CSCCOCCOC(=O)NC1CCCCC1`, 4.75% (inactive).
With `COc1ccc(C=Nc2c(N)[nH]c(=S)[nH]c2=O)cc1`, the growth inhibition was -12.8% (inactive).
The figure for `CC(=O)N=Cc1c(O)[nH]c2ccccc12` is 11.7% (inactive); for `C(=N\c1nnc2ccccn12)/c1ccccc1` it is -6.8% (inactive).
To `O=C(O)C1Cc2c([nH]c3ccccc23)C(c2ccccc2)N1` (stereo not given) belongs 11.1% (inactive).
